Several values for one entry are separate records, joined by “and”; a condition that tells them apart may be missing. Equal entries are not always repeated. This is part of a sample that, as a whole, favours compounds with a hit. Of some 83,000 tested, about 20% had one in any assay.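 A percent growth of 40 corresponds to 60% growth inhibition; 0 means no net growth; -100 means all cells died. Active threshold: below 10.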 Activity calls are given as the source filed them.
The compounds below were run on HL-60(TB) leukemia (assay: NCI-60 one-dose screen, 48 h (100 = growth as untreated, 0 = no growth, -100 = all killed)). Conditions: 10 µM unless noted.

With CC1=CC(=C(c2ccc(N)cc2)c2ccc(N)cc2)C=CC1=N as the compound, how does the growth read?
Its growth is -13.5% (active) and 47.8% (inactive).

O=C1/C(=C/c2ccc([N+](=O)[O-])cc2)Oc2ccc(O)cc21 was tested. Which growth did it give?
The growth was 86.1% (inactive).

For COc1nc2c(cc1S(=O)(=O)c1ccccc1)CCc1c-2cnn1-c1cccc(Cl)c1, which growth is on record?
Its growth is 65.2% (inactive).

For COc1cc(-c2nc3ccccc3[nH]2)ccc1OCc1nnc(-c2ccc(CC(C)C)cc2)o1, which growth is on record?
The growth was 98.5% (inactive).

How did the growth turn out when O=C1C=C(Nc2ccccc2)c2ccccc2C1=O was run?
The growth was 79.5% (inactive) and 101% (inactive).

With O=C1c2ccccc2C(=O)c2c1oc1c2c(=O)[nH]c2ccc(Cl)cc21 as the compound, how does the growth read?
The growth was 94.5% (inactive).

How did the growth turn out when COc1cc(-c2ccc(N=Nc3ccc4c(S(=O)(=O)O)ccc(N)c4c3O)c(OC)c2)ccc1N=Nc1ccc2c(S(=O)(=O)O)ccc(N)c2c1O was run?
Its growth is 115% (inactive).

With O=[N+]([O-])c1ccc(/C=N\NC(=S)Nc2ccc(F)cc2)cc1 as the compound, how does the growth read?
Its growth is 114% (inactive) and 82.5% (inactive).

How did the growth turn out when COc1cc2c(c(OC)c1OC)CCC(c1cccc(C(=O)Nc3ccc(C#N)cc3)c1)O2 (stereo not given) was run?
The growth was 15.2% (inactive).

O[C@H]1CO[C@H]2[C@@H]1OC[C@@H]2Oc1ccc(Nc2nc(Nc3ccc(F)c(Cl)c3)ncc2F)cc1Cl was tested. Which growth did it give?
Its growth is 104% (inactive).

For c1nc(SC2=NCCN2)c2[nH]cnc2n1, which growth is on record?
Its growth is 22.6% (inactive).

How did the growth turn out when Nc1nc(=S)c2ncn(C3OC(COP(=O)(O)O)C(O)C3O)c2[nH]1 (stereo not given) was run?
Its growth is 16.3% (inactive).

Which growth does the source give for O=C1C(=O)c2ccccc2C(O)=C1CCCc1ccc(C2CCCC2)cc1 here?
The growth was 20.6% (inactive).

How did the growth turn out when COc1cccc2c(=O)c3c(sc12)c(N1CCNCC1)nc1ccccc13 was run?
Its growth is -52.2% (active).

Cc1cccc(CO)c1 was tested. Which growth did it give?
Its growth is 109% (inactive).

How did the growth turn out when COC(=O)[C@H]1[C@H](OC)[C@@H](OC(=O)/C=C/c2ccncc2)CC2CN3CCc4c([nH]c5cc(OC)ccc45)[C@@H]3C[C@@H]21 (stereo not given in full) was run?
Its growth is 28.6% (inactive).

Which growth does the source give for CCOC(=O)C1=C(N)Oc2cc(OC)ccc2C1c1ccc(F)c(F)c1 (stereo not given) here?
The growth was -9% (active).

Which growth does the source give for COc1cc(NC(=O)CCSc2nc3ccccc3c(=O)n2CCc2ccccn2)cc(OC)c1OC here?
The growth was 99.1% (inactive).

How did the growth turn out when NC(=O)c1cccc(-n2ccc3cc(NC(=O)Nc4ccc(Cl)c(C(F)(F)F)c4)ccc32)n1 was run?
Its growth is 99.3% (inactive).

O=C(Nc1cccc(C2=NCCN2)c1)c1ccc(OCCCOc2ccc(C(=O)Nc3cccc(C4=NCCN4)c3)cc2)cc1 was tested. Which growth did it give?
Its growth is -27.3% (active).

Which growth does the source give for CCOC(=O)c1cc(C(=O)OCC)c(C)nc1C here?
Its growth is 96.9% (inactive).

With N=c1c2ccccc2nc2n1CCCCC2 as the compound, how does the growth read?
Its growth is 130% (inactive).

How did the growth turn out when CCN(CC)CCNC(=O)c1cn2ncnc(Oc3ccc(NC(=O)Nc4ccc(Cl)c(C(F)(F)F)c4)cc3)c2c1C was run?
The growth was -40.8% (active).

CN1C=CN(Cc2ccc(-c3ccccn3)nc2)[CH-]1.CN1C=CN(Cc2ccc(-c3ccccn3)nc2)[CH-]1.[Au+3] was tested. Which growth did it give?
Its growth is -9.42% (active).

How did the growth turn out when C=C(C)[C@@H]1CC[C@]2(C(=O)NCCNCCNC(=O)OC(C)(C)C)CC[C@]3(C)[C@H](CC[C@@H]4[C@@]5(C)CCC(=O)C(C)(C)[C@@H]5CC[C@]43C)[C@@H]12 was run?
Its growth is -14.3% [100 µM] (active).

CCOC(=O)c1c(/C=C/C(=O)O)nc2ccccc2c1/C=C/c1ccccc1 was tested. Which growth did it give?
Its growth is 8.28% (active).

Which growth does the source give for CN(C)c1ccc(/C=C/c2ccnc3ccccc23)cc1N here?
Its growth is 43.5% (inactive).

CCOC(CN1CCN(CC(C)C(=O)c2ccccc2)CC1)c1ccccc1 (stereo not given) was tested. Which growth did it give?
Its growth is 110% (inactive).

CC(=O)c1cccc(OC(=O)c2ccccc2)c1 was tested. Which growth did it give?
Its growth is 79.9% (inactive).

Which growth does the source give for C=CC[Se]C(=O)Cc1c(C)n(C(=O)c2ccc(Cl)cc2)c2ccc(OC)cc12 here?
The growth was -53.3% (active).

How did the growth turn out when Cn1c(=O)c2[nH]c(CCCCCCCCc3nc4ccccc4[nH]3)nc2n(C)c1=O was run?
The growth was 59.4% (inactive) and 71.2% (inactive).

Which growth does the source give for CC(=O)O[C@@H]1CCN2C(=O)N(C)c3ccccc3[C@@H]2C1 here?
Its growth is 101% (inactive).

How did the growth turn out when NC1(c2ccc(-c3nc4ccn5c(=O)[nH]nc5c4cc3-c3ccccc3)cc2)CCC1 was run?
Its growth is 50.1% (inactive).

Which growth does the source give for Cc1ccccc1NC(=O)c1sc2nc(C)c(C(=O)/C=C/c3ccccc3)cc2c1N here?
Its growth is 8.8% (active).

How did the growth turn out when CNC(=O)c1cc(Oc2ccc(NC(=O)Nc3ccc(Cl)c(C(F)(F)F)c3)cc2)ccn1 was run?
Its growth is -35.3% (active) and 23.3% (inactive).

With CCOC(=O)C(=Cc1cccc(Br)c1)C(=O)OCC as the compound, how does the growth read?
Its growth is -6.91% (active).

With CCC(C)C1(C2CCCC2)NC(=O)NC1=O (stereo not given) as the compound, how does the growth read?
Its growth is 63.4% (inactive) and 98.2% (inactive).

How did the growth turn out when O=C(C[C@]1(O)C(=O)Nc2ccccc21)c1cccc(C(F)(F)F)c1 was run?
Its growth is 102% (inactive).

With CN(C)CCCC1(c2ccc(F)cc2)OCc2cc(-c3cncc4ccccc34)ccc21 (stereo not given) as the compound, how does the growth read?
Its growth is 10.7% (inactive).

O=C(O)C1CCCN1C(=O)OCc1ccccc1 (stereo not given) was tested. Which growth did it give?
The growth was 102% (inactive).

Reference: PubChem BioAssay (NCI)
